This is an account of results in PubChem BioAssay (NCI).

About 83,000 compounds went through this panel and 20% of them were active in at least one assay; those are over-represented in the sample as a whole.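 Interpretation: 100, growth as untreated; towards 0, rising growth inhibition; 0, no net growth; 0 to -100, cell death. Compounds scoring below 10 were considered active.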 Unmarked numbers belong to inactive results. Active and inactive are the calls of the source.

Test systems include DU-145 prostate; K-562 leukemia; MALME-3M melanoma; MDA-MB-231 breast; RXF 393 renal; SF-268 CNS; SF-295 CNS; SF-539 CNS; UACC-257 melanoma; M14 melanoma; HCT-15 colon; HT29 colon; SNB-75 CNS; SNB-19 CNS; U251 CNS; PC-3 prostate; SK-MEL-5 melanoma; UACC-62 melanoma; LOX IMVI melanoma; SK-MEL-28 melanoma.
What all share (experiment): NCI-60 one-dose screen, 48 h (100 = growth as untreated, 0 = no growth, -100 = all killed)
Common to all, as to conditions: 10 µM unless noted

On to `CN(C)CCCNC(=O)c1cncnc1Nc1ccc(OCc2cccc(F)c2)c(Cl)c1`, for which the growth in the experiment with DU-145 prostate was 23.4%; in the experiment on K-562 leukemia, -57.7% (active); with MALME-3M melanoma, -11.7% (active); in the experiment with MDA-MB-231 breast, -43.4% (active); in the experiment with RXF 393 renal, 20.5%; with SF-268 CNS it was 34.5%. Further, the growth in the experiment with SF-295 CNS was 71.9%; with SF-539 CNS it was -71.2% (active); in the experiment on UACC-257 melanoma it was -63.2% (active); in the experiment on M14 melanoma, -71.4% (active); in the experiment with HCT-15 colon, -37.6% (active); in the experiment on HT29 colon, -49.7% (active). Moreover, the growth in the experiment on SNB-75 CNS is -18.2% (active); with SNB-19 CNS, 57.3%; with U251 CNS, -52.5% (active); in the experiment on PC-3 prostate, 0.306% (active); in the experiment with SK-MEL-5 melanoma, 61.3%; in the experiment on UACC-62 melanoma it was -84.7% (active). The results for the growth with LOX IMVI melanoma and with SK-MEL-28 melanoma were -88.1% (active) and -86.1% (active), respectively.

As for `CC1(C)CC(=O)c2c(nn(-c3ccc(Br)cc3)c2-c2cn(-c3ccccc3)nc2-c2cccnc2)C1`, the growth with DU-145 prostate is 111%; in the experiment on K-562 leukemia it was 84.4%; in the experiment on MALME-3M melanoma it was 101%; in the experiment with MDA-MB-231 breast it was 89.7%; in the experiment with RXF 393 renal, 96.1%; with SF-268 CNS, 97.8%. In addition, the growth with SF-295 CNS is 92.1%; with SF-539 CNS, 105%; with UACC-257 melanoma it was 111%; in the experiment on M14 melanoma, 98.6%; in the experiment on HCT-15 colon, 94.9%; in the experiment on HT29 colon, 98.1%. For the same compound, the growth is 84.3% in the experiment on SNB-75 CNS; 92.5% with SNB-19 CNS; 91.7% in the experiment on U251 CNS; 71.7% in the experiment on PC-3 prostate; 97.2% in the experiment with SK-MEL-5 melanoma; 76.7% with UACC-62 melanoma. In addition, the growth in the experiment on LOX IMVI melanoma was 85.5%; in the experiment with SK-MEL-28 melanoma, 113%.

With `CCOc1cccc(/C=N/NC(=O)c2cccc(Nc3ccnc(C(F)(F)F)c3)c2)c1O`, the growth in the experiment with DU-145 prostate was 19.2%; in the experiment with K-562 leukemia, 28.7%; with MALME-3M melanoma, 30.9%; in the experiment with MDA-MB-231 breast it was 45%; in the experiment on RXF 393 renal, 47.4%; with SF-268 CNS, 26.7%. Moreover, the growth in the experiment with SF-295 CNS is 30.3%; in the experiment on SF-539 CNS, 14.8%; in the experiment on UACC-257 melanoma, 37.3%; with M14 melanoma, -6.87% (active); with HCT-15 colon, 28.8%; in the experiment on HT29 colon, 53.2%. Also, the growth in the experiment with SNB-75 CNS is 36.4%; in the experiment on SNB-19 CNS, 35.1%; in the experiment on U251 CNS it was 37%; in the experiment on PC-3 prostate, 59.1%; with SK-MEL-5 melanoma, 34.7%; with UACC-62 melanoma, 0.213% (active). In addition, the growth is 11.8% in the experiment on LOX IMVI melanoma and 34.6% with SK-MEL-28 melanoma.

As to `CC1C=CC(OC(=O)C(C)(O)CCC(O)(C(=O)OC2CC(O)C(C(C)C)CC2(C)O)C(C)C)(C(C)C)CC1` (stereo not given), the growth is -89% [4.63 µM] (active) in the experiment with DU-145 prostate; -61.1% [4.63 µM] (active) in the experiment on K-562 leukemia; -71.5% [4.63 µM] (active) in the experiment on MALME-3M melanoma; -59.7% [4.63 µM] (active) with MDA-MB-231 breast; -87.3% [4.63 µM] (active) with RXF 393 renal; -43.9% [4.63 µM] (active) in the experiment with SF-268 CNS. In addition, the growth with SF-295 CNS was -86.9% [4.63 µM] (active); in the experiment with SF-539 CNS, -95.5% [4.63 µM] (active); in the experiment with UACC-257 melanoma, -88% [4.63 µM] (active); in the experiment with M14 melanoma it was -74.8% [4.63 µM] (active); in the experiment on HCT-15 colon, -68.5% [4.63 µM] (active); with HT29 colon, -39.6% [4.63 µM] (active). Further, the growth was -45.9% [4.63 µM] (active) in the experiment with SNB-75 CNS; -75% [4.63 µM] (active) with SNB-19 CNS; -94.2% [4.63 µM] (active) with U251 CNS; -84.9% [4.63 µM] (active) in the experiment with PC-3 prostate; -99.8% [4.63 µM] (active) with SK-MEL-5 melanoma; -88.9% [4.63 µM] (active) in the experiment with UACC-62 melanoma. The growth in the experiment on LOX IMVI melanoma is -88.4% [4.63 µM] (active); with SK-MEL-28 melanoma, -96.9% [4.63 µM] (active).

`CC1=CCC(OC(=O)C(C)(C)CC(O)(C(C)O)C(O)C2(C)C=CC(Cc3ccc(C(C)C)cc3)(C(C)C)CC2)(C(C)C)CC1` (stereo not given): the growth in the experiment with DU-145 prostate is 107%; with K-562 leukemia it was 9.06% (active); in the experiment with MALME-3M melanoma, 92.2%; in the experiment with MDA-MB-231 breast, 95.9%; with RXF 393 renal, 97.8%; with SF-268 CNS, 98.5%. In addition, the growth in the experiment with SF-295 CNS is 97.1%; in the experiment on SF-539 CNS, 93.3%; in the experiment on UACC-257 melanoma, 98.7%; in the experiment with M14 melanoma, 96.1%; with HCT-15 colon, 101%; with HT29 colon it was 103%. Further, the growth with SNB-75 CNS was 72.5%; in the experiment on SNB-19 CNS, 98.2%; in the experiment with U251 CNS, 96.7%; in the experiment with PC-3 prostate, 96.8%; in the experiment with SK-MEL-5 melanoma, 99.6%; in the experiment on UACC-62 melanoma, 86.3%. Besides, the growth with LOX IMVI melanoma is -50.6% (active); in the experiment with SK-MEL-28 melanoma, 100%.

As to `Nn1c(=O)c(=O)[nH]c2c(cnn2-c2ccccc2)c1=O`, the growth with DU-145 prostate was 114%; in the experiment on K-562 leukemia it was 96.4%; in the experiment on MALME-3M melanoma it was 106%; in the experiment on MDA-MB-231 breast, 105%; in the experiment on RXF 393 renal, 113%; in the experiment with SF-268 CNS it was 99.7%. Further, the growth in the experiment with SF-295 CNS was 102%; in the experiment with SF-539 CNS, 99.8%; with UACC-257 melanoma, 107%; in the experiment with M14 melanoma it was 110%; in the experiment on HCT-15 colon, 101%; with HT29 colon, 110%. Further, the growth with SNB-75 CNS was 92.5%; with SNB-19 CNS, 103%; in the experiment on U251 CNS, 105%; with PC-3 prostate, 106%; in the experiment with SK-MEL-5 melanoma it was 101%; with UACC-62 melanoma, 102%. For the same compound, the values for the growth in the experiment with LOX IMVI melanoma and with SK-MEL-28 melanoma were 101% and 113%, respectively.

Regarding `O=C(N=Nc1c(O)[nH]c2ccccc12)Nc1ccc(F)cc1`, the growth with DU-145 prostate is 105%; in the experiment on K-562 leukemia, 85%; with MALME-3M melanoma, 97.6%; with MDA-MB-231 breast it was 94%; in the experiment with RXF 393 renal, 110%; in the experiment with SF-268 CNS, 104%. For the same compound, the growth is 95% with SF-295 CNS; 94.9% in the experiment on SF-539 CNS; 93.9% with UACC-257 melanoma; 99.7% in the experiment with M14 melanoma; 97% in the experiment with HCT-15 colon; 102% with HT29 colon. The growth was 91.3% in the experiment on SNB-75 CNS; 97% in the experiment with SNB-19 CNS; 90.7% in the experiment with U251 CNS; 85.9% in the experiment with PC-3 prostate; 101% in the experiment on SK-MEL-5 melanoma; 79.3% with UACC-62 melanoma. The growth in the experiment on LOX IMVI melanoma was 92.2%; in the experiment on SK-MEL-28 melanoma, 108%.

With `CCOC(=O)c1c(C)nc2c(c1N)/C(=C/c1ccc(OC)cc1)C(=O)N2Cc1ccccc1`, the growth in the experiment with DU-145 prostate is 60.7%; with K-562 leukemia, 46.5%; with MALME-3M melanoma, 64.5%; in the experiment with MDA-MB-231 breast, 57.8%; in the experiment on RXF 393 renal, 71.4%; with SF-268 CNS, 62.3%. The growth in the experiment on SF-295 CNS was 68.7%; with SF-539 CNS it was 87.5%; with UACC-257 melanoma it was 49.6%; in the experiment on M14 melanoma, 71.3%; in the experiment with HCT-15 colon it was 41%; in the experiment with HT29 colon it was 34%. Besides, the growth in the experiment on SNB-75 CNS was 73.3%; in the experiment with SNB-19 CNS, 77.7%; in the experiment on U251 CNS, 50.7%; in the experiment on PC-3 prostate it was 58.4%; in the experiment with SK-MEL-5 melanoma it was 61.8%; in the experiment on UACC-62 melanoma it was 48.8%. Also, the growth with LOX IMVI melanoma was 55.6%; in the experiment with SK-MEL-28 melanoma it was 78.5%.
